Assay outcomes deposited in PubChem BioAssay by The Scripps Research Institute Molecular Screening Center.
TEAD-YAP inh = TEAD-YAP interaction inhibition; actives 1.4% (n = 640,000); HEK-TIYL cells, TEAD-Gal4/YAP UAS-luciferase luminescence; AID 1259422; inhibition, % at 9.12 µM; in the data active = inhibition above about 32%;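 note: 0% = median of test compound wells and 100% = reference inhibitor wells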
MITF inh = inhibitors of human MITF; AlphaScreen MITF homodimerization, bead proximity signal; inhibition, % at 2.6 µM; actives 0.91% (n = 650,000); in the data active = inhibition above about 50%;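 note: 0% = vehicle wells with protein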
FBW7 act = activators of human E3 ligase FBW7 | Q969H0 | AlphaScreen FBW7–phospho-cyclin E peptide binding, activator screen | normalized activity (activation), % at 26.1 µM | actives 0.13% (n = 650,000); in the data active = normalized activity above about 1.9%;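 note: purified mutant Fbw7 with reduced substrate affinity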
GPR151 ag = human GPR151 activation; Q8TDV0; PathHunter beta-arrestin GPR151 cells, luminescence; activation, % at 11.2 µM; actives 1% (n = 650,000); AID 1508602; in the data active = activation above about 4.9%;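 note: 0% = median of compound wells and 100% = cells with positive control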
GPR151 confirm = human GPR151 activation, confirmation screen; activation, % at 11.2 µM; AID 1508609; GPR151 PathHunter beta-arrestin cells, luminescence, 90 min; % of EA-reagent control over plate median; 6,700 tested, under 10 active; shares compounds with GPR151 ag;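 active = mean percent activation across replicates above the confirmation screen cutoff of 4.91%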
GPR119 counter = activates human GPR119 in a GPR151 counter-screen. actives 0.3% (n = 6,700). activation, % at 11.2 µM. AID 1508611. shares compounds with GPR151 ag. GPR119 PathHunter beta-arrestin cells, luminescence, 90 min; 0 = compound-well median, 100 = enzyme-acceptor control;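 active = mean percent activation in the counterscreen above 29.09%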;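 note: counterscreen on off-target GPR119 to flag nonselective hits from the GPR151 activator screen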
Target sequence (Q8TDV5 whole entry, looked up): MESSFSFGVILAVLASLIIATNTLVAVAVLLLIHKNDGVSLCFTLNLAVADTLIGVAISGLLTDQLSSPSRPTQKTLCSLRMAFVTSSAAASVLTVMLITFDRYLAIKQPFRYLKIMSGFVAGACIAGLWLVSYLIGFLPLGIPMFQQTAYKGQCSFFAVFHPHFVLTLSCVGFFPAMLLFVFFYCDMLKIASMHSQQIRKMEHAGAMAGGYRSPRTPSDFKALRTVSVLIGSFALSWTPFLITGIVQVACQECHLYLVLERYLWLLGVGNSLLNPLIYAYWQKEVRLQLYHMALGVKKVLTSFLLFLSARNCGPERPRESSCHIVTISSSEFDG
* hit, by the source's call; · = no result shown. Hits are enriched below; roughly 3.4% of the tested compounds scored in any of these assays.

SMILES	TEAD-YAP inh	MITF inh	FBW7 act	GPR151 ag	GPR151 confirm	GPR119 counter
Cc1ccc(C2C3=C(CC(C)(C)CC3=O)Nc3c2c(=O)n(C)c(=O)n3C)cc1 (stereo unspecified)	0.8	-3.6	-0.5	7.5*	-0.1	-5.5
CCOc1ccc(C(=O)N2CCc3cc(OC)c(OC)cc3C2COc2ccc(C(=O)OC)cc2)cc1OCC (stereo unspecified)	-7.2	3.2	0.2	20.2*	-0.5	-0.2
CCOC(=O)COc1ccc2c(oc(=O)c3ccccc32)c1C	4.8	-4.7	-0.1	-0.7	·	·
COc1cc(NC(=O)c2cccc(-n3cc(NC(=O)N[C@@H](C)c4ccccc4)cn3)c2)ccc1N1CCOCC1	2.7	9.9	0.0	5.7*	-0.1	-4.4
Cc1nn(-c2ccccc2)c2sc(C(=O)NC(=S)NCC3CCCO3)cc12 (stereo unspecified)	0.4	9.8	0.2	-0.3	·	·
CCOc1cccc2cc(C(=O)/C=C/c3ccc([N+](=O)[O-])cc3)c(=O)oc12	5.5	2.9	-0.2	0.6	·	·
COc1cccc(N2C(=O)C(CC(=O)Nc3ccccc3)N(Cc3ccc(F)cc3)C2=O)c1 (stereo unspecified)	4.1	-0.8	-0.1	-0.1	·	·
Cc1cc(NS(=O)(=O)c2ccc3c(c2)CCN3C(=O)C2CC2)ccc1Br	10.9	9.8	0.6	0.3	·	·
Cc1ccc(-c2ccc(SCC(=O)N3CCCC3)nn2)cc1	-18.6	-8.8	0.1	6.0*	0.0	9.9
CC(C)c1ccc(OCC(=O)O/N=C(\N)c2cccc([N+](=O)[O-])c2)cc1	-3.6	-10.9	-0.3	16.0*	-0.1	-7.1
C=CCN1C(=O)/C(=C/c2ccco2)S/C1=N/S(=O)(=O)c1cccs1	-16.8	1.0	0.0	2.4	·	·
CCCn1c(-c2nc(OC)cc(OC)n2)n[nH]c1=S	1.3	-11.2	-0.2	7.0*	-1.3	-5.6
CCCNC(=O)CSc1nccn1Cc1ccc(F)cc1	-4.2	-10.4	0.0	5.7*	1.4	10.7
COc1cc2c(C(=O)O)c(C)n(-c3ccccc3)c2c2ccccc12	13.8	-2.3	0.1	1.8	·	·
O=[N+]([O-])c1cccc(S(=O)(=O)NC23CC4CC(CC(C4)C2)C3)c1	1.0	3.9	0.0	5.3*	0.9	13.8
O=C(Nc1nnc(C23CC4CC(CC(C4)C2)C3)s1)c1ccccc1Cl	8.7	5.3	0.0	-0.3	·	·
CC(C)n1c(Nc2ccc3ncccc3c2)nc2c(NCCc3ccc(O)cc3)ncnc21	-1.1	-0.2	0.0	5.1*	-0.1	-5.4
COc1ccc2nc(NC(=O)C34CCC(C)(C(=O)C3)C4(C)C)sc2c1 (stereo unspecified)	-10.9	-4.4	-0.1	9.1*	-0.5	-9.0
Cc1cc(C)n2nc(S(=O)(=O)Nc3ccc(Cl)cc3Cl)nc2n1	-3.7	-7.1	-0.2	-0.5	·	·
COc1cc2[nH]c(=O)n(CCCC(=O)NCc3ccccc3Cl)c(=O)c2cc1OC	-11.8	0.4	0.1	6.8*	1.0	4.5
COC(=O)c1c(NC(=O)c2ccc(C)cc2)sc2c1CCCC2	3.7	0.9	0.0	6.5*	0.4	13.9
O=C(Nn1c(Cc2ccccc2)nc2ccccc2c1=O)c1c(O)c2ccccc2[nH]c1=O	-9.0	16.8	0.9	-0.6	·	·
COc1ccc(C(=O)NC2=C(C#N)CCC2)cc1OC	-2.0	20.7	0.1	1.0	·	·
O=c1c2ccccc2ncn1CCOCCOc1cccc2ccccc12	0.3	9.1	0.0	0.6	·	·
Fc1ccc(-c2[nH]ncc2CCN2CCOCC2)cc1	9.8	-0.4	-0.1	9.9*	1.2	5.8
SMILES	TEAD-YAP inh	MITF inh	FBW7 act	GPR151 ag	GPR151 confirm	GPR119 counter
O=C(CSc1nnc(-c2ccccc2O)o1)N1CCc2ccccc21	7.0	5.9	0.0	6.3*	0.3	1.3
Clc1ccc(SCCOCCn2ccnc2)cc1	4.8	19.5	-0.1	-0.5	·	·
C=CCOC(=O)C1C(c2cccc(Br)c2)c2c([nH][nH]c2=O)CC1(C)O (stereo unspecified)	-2.8	-15.1	0.0	6.0*	-0.8	-11.4
COc1ccccc1NC(=O)c1ccc(N(C)S(=O)(=O)c2ccccc2)cc1	7.0	-1.4	0.8	0.2	·	·
O=C(c1ccc2c(=O)n(CCc3ccccc3)c(=S)[nH]c2c1)N1CCN(c2ccccc2)CC1	-2.2	-3.7	0.2	6.3*	0.0	13.2
COc1ccc(C=O)cc1Cn1cccn1	7.5	5.8	-0.3	-0.2	·	·
CC(=O)N1CN(Cc2ccccc2)Cc2c1sc1c2CCCC1	-8.1	1.2	-0.1	5.5*	0.3	-3.1
O=S(=O)(c1cc(F)ccc1F)N1CCOC(c2ccccc2)C1 (stereo unspecified)	-5.9	11.6	0.3	-1.4	·	·
COc1ccc(CNC(=O)CCCn2c(=O)[nH]c3ccccc3c2=O)cc1	-3.4	-9.0	-0.1	7.0*	-0.3	-1.7
CCCCNc1nc(Nc2cccc(OC)c2)c2cnn(C)c2n1	2.3	27.9	0.8	1.0	·	·
CCOC(=O)c1ccc(NC(=O)CCSc2ccc(C)cc2)cc1	-1.8	18.6	0.2	-0.4	·	·
O=C(c1nc2sccn2c1CN1CCCC(c2ccccc2)CC1)N1CCCC1 (stereo unspecified)	-5.4	-3.1	-0.1	1.0	·	·
COc1ccc(S(=O)(=O)Nc2ccccc2SC)cc1Cl	-3.2	-1.5	-0.3	5.2*	-0.7	-4.1
COC(=O)c1cc(OC)c(OC)cc1NC(=O)c1cc(Cl)ccc1Cl	-8.2	-2.5	-0.1	6.3*	0.8	2.4
CCn1c2ccccc2c2cc(C3Nc4ccccc4NC4=C3C(=O)CC(C)(C)C4)ccc21 (stereo unspecified)	5.0	0.9	0.1	-1.6	·	·
COc1ccc([N+](=O)[O-])c2c(C)c(C)oc12	-6.5	4.1	-0.2	1.2	·	·
COc1ccc(-c2nc(NC(C)=O)sc2C)cc1OC	12.2	12.1	0.4	6.0*	-0.7	-8.3
CCOc1cc(CN2CCN(C(=O)c3cccc(F)c3)CC2)ccc1OC	6.5	46.9	0.0	0.9	·	·
CCOC(=O)c1[nH]c(C)c(C(=O)Nc2ccc(OC)cc2)c1C	-3.7	-0.7	0.1	-0.6	·	·
CCc1cc(-c2n[nH]c(C)c2-c2nc(C)cs2)c(O)cc1OC	10.4	4.5	0.0	8.0*	0.5	7.4
COc1cccc(CN2CCC3(CC2)CC3C(=O)NCc2cccc(C(F)(F)F)c2)c1O (stereo unspecified)	-2.8	-4.2	-0.1	5.0*	0.9	12.9
O=C(O)Cc1sc(NCc2ccco2)nc1-c1cccs1	0.3	18.0	0.4	1.4	·	·
COC(=O)c1ccc(NC(=O)c2c(NCc3ccc(C)o3)sc3c2CCCC3)cc1	-6.8	14.2	-0.2	8.1*	1.5	0.1
CCN(CC)c1cc(Nc2ccc(C)c(Br)c2)c([N+](=O)[O-])c2nonc12	1.5	0.4	0.0	-0.6	·	·
CCOc1ccccc1NS(=O)(=O)c1ccc(OC)c(Cl)c1	1.7	-5.1	-0.1	5.5*	-0.7	-4.5
CC[n+]1c(C)n(CCCS(=O)(=O)O)c2cc(C#N)ccc21	-11.5	18.2	0.1	-0.2	·	·
COCc1ccc(CN2CCCC(CNC(=O)c3ccc(-c4ccccc4)cc3)C2)o1 (stereo unspecified)	1.5	-1.9	-0.1	-1.3	·	·
C[C@@H]1CN(Cc2ccc3c(c2)CN(Cc2ccc4c(c2)CCO4)CCO3)C[C@H](C)O1	-13.3	-1.3	-0.1	6.5*	-0.5	3.9
